KDM5B inh = KDM5B demethylase inhibition; Q9UGL1; Potency, µM (doses to about 57.7 µM), most hits filed as inhibitors; KDM5B demethylase, FDH-coupled NADH fluorescence (FDH is formaldehyde dehydrogenase); 220,000 tested, 2.6% active; active means well fitted inhibition curve with a large enough effect; further: 0% is about no effect; nearly all actives have a fitted effect of over 70% in size
Target sequence (Q9UGL1 whole entry, looked up): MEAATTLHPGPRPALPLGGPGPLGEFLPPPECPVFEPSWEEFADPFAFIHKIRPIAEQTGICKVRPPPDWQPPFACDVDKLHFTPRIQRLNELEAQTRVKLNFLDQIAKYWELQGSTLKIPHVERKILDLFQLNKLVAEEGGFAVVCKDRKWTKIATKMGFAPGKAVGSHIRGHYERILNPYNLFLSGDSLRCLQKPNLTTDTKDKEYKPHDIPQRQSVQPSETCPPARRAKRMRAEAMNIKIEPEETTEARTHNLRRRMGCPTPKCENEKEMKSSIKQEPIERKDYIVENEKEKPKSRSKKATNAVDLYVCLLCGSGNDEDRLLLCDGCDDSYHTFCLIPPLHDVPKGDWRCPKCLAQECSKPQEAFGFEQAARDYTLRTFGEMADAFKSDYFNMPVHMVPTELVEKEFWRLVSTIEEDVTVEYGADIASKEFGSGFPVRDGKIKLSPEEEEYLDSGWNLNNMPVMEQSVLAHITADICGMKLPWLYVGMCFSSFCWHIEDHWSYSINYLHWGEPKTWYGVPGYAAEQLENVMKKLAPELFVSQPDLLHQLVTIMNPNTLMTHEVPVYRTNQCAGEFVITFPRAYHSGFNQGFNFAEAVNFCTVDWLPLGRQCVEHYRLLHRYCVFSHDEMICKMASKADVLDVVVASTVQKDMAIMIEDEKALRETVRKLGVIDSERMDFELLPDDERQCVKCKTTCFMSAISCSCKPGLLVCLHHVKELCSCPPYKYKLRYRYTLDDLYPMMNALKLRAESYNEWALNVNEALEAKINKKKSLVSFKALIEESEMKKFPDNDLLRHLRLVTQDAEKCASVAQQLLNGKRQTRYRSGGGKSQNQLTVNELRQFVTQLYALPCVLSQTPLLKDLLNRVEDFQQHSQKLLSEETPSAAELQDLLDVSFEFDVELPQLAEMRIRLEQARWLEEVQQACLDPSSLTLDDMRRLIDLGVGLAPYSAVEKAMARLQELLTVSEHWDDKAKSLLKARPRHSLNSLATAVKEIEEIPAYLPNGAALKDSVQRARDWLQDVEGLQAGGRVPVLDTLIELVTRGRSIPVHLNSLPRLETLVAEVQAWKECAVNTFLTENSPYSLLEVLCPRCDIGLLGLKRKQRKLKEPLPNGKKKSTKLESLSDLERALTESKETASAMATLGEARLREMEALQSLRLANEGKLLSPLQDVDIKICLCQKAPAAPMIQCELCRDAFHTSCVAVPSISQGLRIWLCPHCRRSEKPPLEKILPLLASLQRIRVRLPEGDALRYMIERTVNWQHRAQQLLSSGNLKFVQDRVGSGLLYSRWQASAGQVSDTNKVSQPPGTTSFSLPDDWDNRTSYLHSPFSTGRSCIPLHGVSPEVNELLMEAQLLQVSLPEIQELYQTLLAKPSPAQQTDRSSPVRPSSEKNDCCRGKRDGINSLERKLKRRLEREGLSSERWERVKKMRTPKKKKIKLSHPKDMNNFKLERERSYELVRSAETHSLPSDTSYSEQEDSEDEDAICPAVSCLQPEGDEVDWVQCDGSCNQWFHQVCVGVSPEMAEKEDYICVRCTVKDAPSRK
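KDM5BΔAP (200 nM final) in 50 mM HEPES pH 7.5, 0.01% Tween-20 was preincubated 10 min at RT with compound over a concentration range. Substrate mix (H3K4me3 12.5 µM, α-KG 25 µM, Fe²⁺, ascorbate, NAD⁺, FDH) was added, and NADH fluorescence change over 30 min gave dose-response curves.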
Starred values were filed as active, the others as inactive; i = inactive. This excerpt belongs to a sample that is enriched for hits. Potency means the concentration at half of the fitted maximal effect.

SMILES	KDM5B inh
O=C(O)CCC(=O)c1cccnc1	i
O=C(c1cnccn1)N1CCC(c2nc(C3CCOCC3)no2)CC1	i
Cc1cc(F)ccc1NC(=O)CCc1c[nH]c2ccccc12	i
CCOc1ccc2c(n1)CCN(C(=O)Cc1c(C)noc1C)C2	i
CN1CCN(C(=O)CCC[C@@H]2[C@H]3CCCN4CCC[C@@H](CN2C(=O)c2cccnc2)[C@@H]34)CC1	i
O=C(NCCN1CCCCC1)c1ccc(-c2ccc(N3CCCCC3)nc2)cc1	28µM*
O=C(c1ccc2c(c1)OCO2)N1CCC2(CC1)N=C(c1ccc(Br)cc1)NO2	i
Cn1nc(C(=O)N2CCCC(c3nc4ccccc4s3)C2)c2ccccc2c1=O (stereo not given)	i
Cc1cc(C(=O)NCc2cccnc2)c2ccccc2n1	i
Cn1c(SCc2ccc(F)cc2)nnc1-c1cc2ccccc2o1	i
N#C/C(=C/c1cccc2c1OCCCO2)c1nc(-c2ccccn2)cs1	i
Cc1oc(-c2ccc(OC(C)C)cc2)nc1Cn1ccn2nc3c(c2c1=O)CCCC3	28µM*
CCN(C(C)=O)C1CCN(C(C)c2ccccc2)C1 (stereo not given)	i
CCc1cnc(C)nc1N1CCC(Oc2ccc3ccccc3c2)(C(=O)O)CC1	i
Cc1ccc(Nc2nc(COC(=O)c3ccc4c(c3)C(=O)N(C)C4=O)cs2)cc1	i
CCc1ccc(CNC(=O)c2c(C)oc3ncnc(N4CCCCC4)c23)cc1	i
O=C(NCc1ccccn1)c1ccc(C(F)(F)F)cc1	i
COc1ccccc1C(=O)N[C@@H]1CN(c2ccccn2)C[C@H]1CN(C)C	28µM*
COc1cncc(Nc2cnc3ccc(-c4ccccc4OC)nn23)c1	i
O=C(COc1ccccc1)N1CCC(O)(c2csc(CN3CCOCC3)n2)CC1	i
Cc1noc(C)c1CC(=O)N1CCCC(Cc2noc(-c3cccnc3)n2)C1 (stereo not given)	i
O=C(CC1CCN(C(=O)C2(c3ccccc3)CC2)C1)NC1CC1 (stereo not given)	i
Cc1nn(-c2nc(CC(=O)Nc3ccccc3F)cs2)c(C)c1Cc1ccccc1	i
O=C(NCCN1CCOCC1)c1cccc(Br)c1	i
CCn1c(=O)c(=O)n(CC)c2cc(N3CCCCC3)c(NC(=O)c3ccc(C)cc3)cc21	i
SMILES	KDM5B inh
Cc1cccc(CN2CC(N(Cc3cccnc3)S(C)(=O)=O)C2)c1	i
CNCCN1C(=O)CC[C@H]2CN(c3ncc(Cl)cc3F)CC[C@H]21	25µM*
c1ccc(-c2nnc3ccc(-c4ccoc4)nn23)nc1	32µM*
O=C(Nc1ccc(Cl)cc1C(F)(F)F)c1ccc(Cl)cc1Cl	i
COc1ccc(-c2ccnc3nc(-c4cccs4)nn23)c(F)c1	14µM*
CCN(CC)CCNc1nc(C)c2c(c1C#N)CCCC2	i
Clc1ccc(-c2nnc(COc3nncc4ccccc34)o2)cc1	i
COc1ccc(C(=O)NCc2nnc(SCC(=O)Nc3ccc(C)cc3)n2-c2ccccc2)cc1	i
Cc1ccc(CNC(=O)C2(c3ccc(NS(C)(=O)=O)cc3)CCCCC2)o1	i
O=c1c2c(n(Cc3ccccc3)n1-c1ccccc1)CN(Cc1cccnc1)CC2	32µM*
O=C(c1ccncc1)N1CCC(Oc2cccnc2)C1 (stereo not given)	i
CC(Sc1ccc(Br)cc1)C(=O)NC(N)=O (stereo not given)	i
O=C(Nc1c(Cl)cccc1Cl)C1=C(c2ccccc2)S(=O)(=O)CCO1	i
Cc1ccc(-c2nc(C(=O)NCc3ccc(F)cc3Cl)no2)cc1	i
NC(=O)COc1cccc(C(=O)N2C[C@H](CO)C[C@H](CN3CCCC3)C2)c1	i
O=C(NC1(C(F)(F)F)C(=O)Nc2c1c(=O)[nH]c(=O)n2-c1ccccc1)c1cccs1 (stereo not given)	i
CCC(CC)NC(=O)c1cc(C(C)C)nc2c1cnn2C(C)C	i
COc1ccc(C(=O)NCc2nnc3c(-c4nc(C)no4)cccn23)cc1	25µM*
COc1ccc(Cl)cc1-c1ccc2c(c1)C(=O)N1CC[C@H](NC(=O)C3CCCC3)[C@H]1C(=O)N2	i
CC(C)CCNC(=O)Cn1ccn2nc(-c3ccc(F)cc3)c(CO)c2c1=O	i
Cc1ccc(OCC(=O)Nc2ccc3c(c2)CCC3)c(C(=O)c2cc(C#N)c(=O)n(C3CC3)c2)c1	i
Cc1ccc(S(=O)(=O)N(C)Cc2ccccc2)cc1C(=O)N1CCCCC1	i
O=C(NCc1nnc2n1C(C(=O)NCc1ccc(F)cc1)CC2)c1cccnc1 (stereo not given)	i
Cc1ccc(CNC(=O)C2CCc3nc(N4CCN(C(=O)C(C)C)CC4)sc3C2)o1 (stereo not given)	i
S=C(NCc1ccc(Cl)cc1)Nc1ccc(Br)cc1	i
SMILES	KDM5B inh
Cc1ccc(-c2ccc3nnc(CNC(=O)c4cccc(C(F)(F)F)c4)n3n2)cc1	32µM*
COc1cccc(CN2CC[C@H]3C(=O)NCCCCCCN(Cc4ccncc4)[C@@H]3C2)n1	20µM*
O=[N+]([O-])c1cc(S(=O)(=O)Nc2ccccc2)ccc1N/N=C/c1cn(-c2ccccc2)nc1-c1cccs1	i
Cc1ccc(-c2[nH]ncc2C=O)cc1C	i
Cc1ccc(-c2ccsc2C(=O)NCc2ccccn2)cc1	i
CN1CCc2[nH]cnc2C12CCN(C(=O)c1cc(=O)[nH]c3ccccc13)CC2	20µM*
Cc1cc(-c2nc3ccncc3[nH]2)c(C)[nH]1	32µM*
Cc1ccc(CNC(=O)c2c(C)sc3ccn(CC(C)C)c(=O)c23)o1	25µM*
COc1cccc(CNC(=O)C2(C)CCCCC(=O)N2)c1OC (stereo not given)	i
O=S(CCN1CCN(Cc2c(F)cccc2Cl)CC1)c1ccccc1 (stereo not given)	i
CCN1CC(CN(C)Cc2nc(-c3ccc(C(F)(F)F)cc3)no2)CC1=O (stereo not given)	i
CCCOc1ccc(NC(=O)COc2ccc(OC)cc2)c2cccnc12	i
N#CC1=C(N)OC2=C(C(=O)CC(c3ccccc3)C2)C1c1ccc(Cl)cc1Cl (stereo not given)	i
O=C(c1ccc2c(c1)OCO2)N1CCC2(CC1)N=C(c1ccc(Cl)cc1)NO2	32µM*
O=C(c1ccccn1)N1CCC[C@H]1c1nc(-c2ccccc2)no1	i
Cc1cc(C)c(CNC(=O)c2cc(-c3ccnn3C)cc3c2OCCN3C)c(=O)[nH]1	35µM*
CC(=O)NCc1ccc(-c2csc(-c3ccc(C(C)C)cc3)n2)o1	i
CCN(CC)C(=O)Oc1ccc2c(=O)c(Oc3ccc(C(=O)OC)cc3)coc2c1	i
COCCn1c(SCC#N)nnc1-c1ccc(Cl)cc1	i
O=C(NC1CC(c2cc(N3CCC(O)C3)ncn2)C1)c1ccoc1 (stereo not given)	i
Cc1csc(NC(=O)CCc2ncc(-c3ccc(C)c(C)c3)o2)n1	i

From PubChem BioAssay
